# Assay outcomes: PubChem, National Center for Advancing Translational Sciences (NCATS)
# FLuc inh – blocks purified firefly luciferase enzyme activity | purified P. pyralis luciferase, luminescence, biochemical | Potency, µM (series often up to 115 µM), usual class: inhibitors | hit rate 2.5% among 76,000 | P08659 | AID 1347043; also: nearly all actives have a fitted effect of over 65% in size
#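 Luminescence read by CCD imaging after purified firefly luciferase (10nM final) was added to substrate buffer holding 10uM D-luciferin and 10uM ATP, pH 7.5, pre-dosed with compound.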
# hNpr1 antagonist – blocks ANP-stimulated signaling of human Npr1 receptor; HEK293 hNpr1 GloSensor cGMP, ANP-stimulated luminescence; hit rate 1.6% among 76,000; Potency, µM (highest dose often 46.3 µM), without a hit: at the highest dose activity change, negative = inhibition, most hits filed as inhibitors; AID 1347048; calls by dose curve; also: nearly all actives have a fitted effect of over 60% in size
# Target sequence (P16066 whole entry, looked up): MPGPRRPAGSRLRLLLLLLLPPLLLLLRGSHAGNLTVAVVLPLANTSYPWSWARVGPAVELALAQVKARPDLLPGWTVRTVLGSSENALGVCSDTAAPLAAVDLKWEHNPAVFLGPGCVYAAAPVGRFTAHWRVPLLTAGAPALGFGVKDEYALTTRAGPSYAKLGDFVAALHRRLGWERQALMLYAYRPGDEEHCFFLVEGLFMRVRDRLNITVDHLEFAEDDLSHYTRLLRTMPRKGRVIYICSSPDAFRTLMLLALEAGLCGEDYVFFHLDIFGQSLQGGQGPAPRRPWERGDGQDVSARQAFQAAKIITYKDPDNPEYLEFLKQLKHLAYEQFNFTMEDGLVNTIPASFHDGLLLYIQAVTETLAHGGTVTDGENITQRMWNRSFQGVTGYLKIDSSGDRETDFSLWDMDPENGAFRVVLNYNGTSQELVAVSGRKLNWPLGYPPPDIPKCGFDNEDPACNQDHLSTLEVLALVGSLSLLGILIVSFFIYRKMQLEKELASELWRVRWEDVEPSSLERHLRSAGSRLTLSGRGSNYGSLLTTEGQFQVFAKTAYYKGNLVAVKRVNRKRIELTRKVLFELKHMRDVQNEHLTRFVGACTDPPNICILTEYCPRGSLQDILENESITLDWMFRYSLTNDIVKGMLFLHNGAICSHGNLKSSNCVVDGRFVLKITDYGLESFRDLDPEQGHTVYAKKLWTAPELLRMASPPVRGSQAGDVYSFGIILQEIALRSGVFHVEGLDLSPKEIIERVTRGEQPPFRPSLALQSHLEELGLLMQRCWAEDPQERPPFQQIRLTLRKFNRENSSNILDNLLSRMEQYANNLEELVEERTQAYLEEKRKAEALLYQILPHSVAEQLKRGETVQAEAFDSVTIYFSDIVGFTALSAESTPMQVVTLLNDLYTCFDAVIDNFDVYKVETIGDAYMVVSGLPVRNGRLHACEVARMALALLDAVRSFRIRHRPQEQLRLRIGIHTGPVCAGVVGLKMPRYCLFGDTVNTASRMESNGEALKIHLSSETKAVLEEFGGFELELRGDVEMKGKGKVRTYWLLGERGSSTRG
#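 HEK293 cells stably expressing human Npr1 and cGMP GloSensor pGS-40F, loaded 2 h with 2% GloSensor reagent, given compound 30 min at room temperature. Luminescence read before and 20 min after 0.1 nM hNppA.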
# HEK293 tox – HEK 293 cell cytotoxicity; HEK 293 viability, ATP luminescence (CellTiter-Glo), 48-72 h; Potency, µM (titrated, usually from 115 µM), for inactives: at the top dose activity change, negative = cytotoxicity, usual class: inhibitors; hit rate 6.6% among 94,000; AID 1345083; also: nearly all actives have a fitted effect of over 60% in size
#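 250 HEK 293 cells/well; compound by pintool; incubated 48 or 72 hr at 37 degree Celsius; CellTiter-Glo added, 10 min RT, luminescence imaged.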
# GPT2 inh – blocks human glutamate pyruvate transaminase 2 | Q8TD30 | Recombinant GPT2, coupled pyruvate oxidase/HRP Amplex Red fluorescence | Potency, µM (series often up to 57.7 µM), for inactives: top-dose activity change, negative = inhibition, usual class: inhibitors | hit rate 0.25% among 100,000 | AID 1671188; also: nearly all actives have a fitted effect of over 60% in size
#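 Fluorescence of coupled pyruvate oxidase/HRP/Amplex Red system (50uM Amplex, 30 min, dark) reports pyruvate formed by GPT2. Enzyme reaction: 10ng/uL GPT2, 2mM L-alanine, 250uM a-KG, 30 min room temperature, pH 7.5; 50uM AOA control.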
# 3T3 cytotox – NIH 3T3 cell cytotoxicity | NIH 3T3 viability, CellTiter-Glo ATP luminescence, 48-72 h | hit rate 4.3% among 94,000 | AID 1345082 | Potency, µM (series often up to 96.7 µM), inactives show at the highest dose activity change, negative = cytotoxicity, actives largely listed as inhibitors; also: nearly all actives have a fitted effect of over 55% in size
#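 Cells were seeded at 400 per well, treated with pin-transferred compound, and kept 48 or 72 hr at 37 °C before CellTiter-Glo addition and luminescence imaging of cellular ATP.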
# * hit, by the source's call; i = inactive; ? = inconclusive; · = not tested or not shown; [ ] = dose if it differs, or a comment. Rows were chosen to be rich in hits. Some 10% of all compounds tested hit in one or more screens of this group. Unless noted, calls follow the shape of the dose curve; as a rule, active = well fitted curve in the direction sought with a large enough effect; inconclusive = small, poorly fitted or top-dose-only effect, or another doubt; inactive = no such curve, though single readings can be large; an effect the other way counts as inactive or inconclusive. % is scaled to controls: 0 for no effect and ±100 for the full control effect; potency is read from the fitted curve at half-maximal effect.
SMILES,FLuc inh,hNpr1 antagonist,HEK293 tox,GPT2 inh,3T3 cytotox
CC1=C[C@@H](CO)[C@H](C(C)C)C[C@H]1CC(=O)NCc1ccc(C(F)(F)F)cc1,i,0%[70.6 µM],40µM*,1%[88.5 µM],?
Cc1noc2c(NCC3CCOCC3)cc(-c3ccc(Cl)cc3)nc12,i,1%[70.6 µM],100µM*,5%[88.5 µM],?
O=C(Nc1cccc(-c2nnc3n2CCCC3)c1)Nc1ccccc1F,i,-8%,-11%,i,-13%
Cc1nc(-c2ccccc2)n(Cc2ccc(F)cc2Cl)c(=O)c1CCO,i,-21%,28µM*,0%,45µM*
O=C(CC1CCOC2(CCN(Cc3cccs3)CC2)C1)N1CCOCC1 (centres undefined),i,0%,8%,i,i
O=C(c1ccn[nH]1)N1CCCCC1c1nc(CCOCC2CCCC2)no1 (centres undefined),i,35µM*,?,i,?
COc1ccc(C)cc1-c1cn(C)c(=O)n2cc(COc3ccccc3)nc12,i,5%[70.6 µM],?,0%[88.5 µM],?
Cc1nc(CC2CCN(C(=O)Cn3cccc(C(F)(F)F)c3=O)CC2)no1,i,-1%,-3%,?,-4%
Cc1cc(C)cc(-c2ccc(CN3CCCC(N[S+](=O)([O-])c4c(C)noc4C)C3)cc2)c1 (centres undefined),·,·,25µM*,i,35µM*
CCCS(=O)(=O)N1CC(c2nc(CCOc3cccc(C)c3)no2)C1,i,-6%,-1%,?,?
Cn1c([C@H]2CCN(Cc3ccc(F)c(F)c3)C2)nc2ccccc21,i,-16%[70.6 µM],50µM*,4%[88.5 µM],?
COC(=O)[C@@H]1Cc2c([nH]c3ccccc23)[C@H]2C[C@@H](NCCNC(C)=O)C[C@@H](c3ccc(-c4ccccc4)cc3)N21,i,1%,40µM*,-8%,?
N#Cc1ccc(CN2CCC(c3nc4ccc(F)cc4c(=O)[nH]3)CC2)cc1,·,·,-29%,i,-21%
COc1cccc(NC(=O)Cn2c(N3CCC(C)CC3)nc(C)cc2=O)c1,i,?,?,i,-27%
COc1ccc(NC(=O)c2cccc3c2CCN3C(=O)c2ccc(F)cc2)cc1OC,?,-30%,-2%,-7%,2%
COc1ccc(-c2nccc3c(=O)cc(N(C)C)oc23)cn1,i,2%[70.6 µM],i,-8%[88.5 µM],50µM*
CCNC(=O)Nc1ccc(OCC(=O)NCc2ccc(N3CCOCC3)cc2)nc1,i,-1%,5%,i,-7%
O=C(O)c1cnc(N2CCCCC2)nc1-c1ccccc1,i,8%,1%,i,?
Cc1noc(C)c1-c1cc2c(cc(C)n2C)c(-c2cnn(C)c2)n1,i,-1%[70.6 µM],?,-11%[88.5 µM],40µM*
COc1ccccc1CN1CC(CNC(=O)Nc2ccccc2)C2(C1)CN(c1ccccc1)C2 (centres undefined),i,-15%,79µM*,-14%,?
CC1(CNc2ccccc2)COc2ccc(C(=O)NCc3ccc(F)cc3)cc2N1 (centres undefined),i,-19%[70.6 µM],71µM*,0%[88.5 µM],45µM*
COCCN1C(=O)c2ccccc2C(C(=O)Nc2ccc(NC(C)=O)cc2)C12CCCCC2 (centres undefined),i,2%,6%,i,i
O=C1CC2(CCN(Cc3cccc4ccccc34)CC2)Oc2ccccc21,i,-14%,35µM*,5%,?
Cn1cc(CN2C[C@H](C(=O)Nc3nccs3)C[C@H]2c2cccc(C(F)(F)F)c2)cn1,i,1%[70.6 µM],?,1%[88.5 µM],?
Cc1noc(C)c1-c1cc2cc(CNC3CC3)oc2c(NC2CCN(C)CC2)n1,i,-2%[70.6 µM],40µM*,?,?
CC(C)NC(=O)C1CCCCN1Cc1ccc(-c2ccsc2)cc1 (centres undefined),·,·,50µM*,i,?
COc1cccc(N2C(=O)NC(=NC3CCCC3)C23CCCN(CC2CCCCC2)C3)c1 (centres undefined),·,·,?,5%,?
